Source: PubChem BioAssay (NCI)
Compounds without any hit were thinned out: in the full panel of roughly 83,000, 20% have a hit.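 Plates (96-well) were seeded with cells, treated with compound at one concentration, and incubated for 48 hours before percent growth was determined.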 A number with no mark means an inactive call. Activity calls are given as the source filed them. Rule for the calls: active = growth percent below 10; inactive = the rest.

Tests used:
Test in all cases: NCI-60 one-dose screen, 48 h (100 = growth as untreated, 0 = no growth, -100 = all killed)
Conditions in all cases: 10 µM unless noted
T-47D breast = system: T-47D breast
BT-549 breast = system: BT-549 breast
MDA-MB-435 melanoma = system: MDA-MB-435 melanoma
SW-620 colon = system: SW-620 colon
MCF7 breast = system: MCF7 breast
HCT-116 colon = system: HCT-116 colon
HCC-2998 colon = system: HCC-2998 colon
KM12 colon = system: KM12 colon

Row | SMILES | growth (T-47D breast) | growth (BT-549 breast) | growth (MDA-MB-435 melanoma) | growth (SW-620 colon) | growth (MCF7 breast) | growth (HCT-116 colon) | growth (HCC-2998 colon) | growth (KM12 colon)
1 | O=C(Cc1n[nH]c(=O)c2ccccc12)OCc1c(Cl)cccc1Cl | 100% | 138% | 84.7% | 86.9% | 69.9% | 49.9% | 70.8% | 66.1%
2 | COc1cc(-c2nc(-c3nc4ccccc4[nH]3)cc3c2[nH]c2ccccc23)cc(OC)c1OC | 25% | 27% | 31.1% | 56.5% | 42.6% | 23% | 57.3% | 18.7%
3 | CCC(c1cccc(Br)c1)C(C(=O)O)c1ccc(OC)cc1 (stereo not given) | 108% | 113% | 29.9% | 93.2% | 93% | 112% | 93.5% | 83.3%
4 | N#CC1=C(N)OC2=C(C(=O)CCC2)C1c1ccco1 (stereo not given) | 92.6% | 110% | 98.9% | 110% | 95.5% | 103% | 104% | 110%
5 | N#CC1=C(N)n2nc(-c3ccncc3)nc2NC1c1cccc2ccccc12 (stereo not given) | 66.2% | 90.1% | 88.1% | 100% | 80.5% | 87.9% | 105% | 97.6%
6 | COc1ccc(/C=C/C(=O)c2ccc(B(O)O)cc2)cc1O | 79.2% | 64.8% | 3.03% (active) | 28.5% | 20.2% | 1.46% (active) | 49.8% | 9.39% (active)
7 | O=C(O)Cc1ccc2c(c1)Cc1cccnc1O2 | 89.3% | 101% | 103% | 106% | 94.6% | 100% | 99% | 98.7%
8 | COc1ccc(N=C2NN=C(c3ccc(F)cc3)CS2)cc1OC | 86.7% | 108% | 83.3% | 98.6% | 104% | 96.1% | 98.1% | 99.2%
9 | Nc1ccccc1C#C/C=C\C#Cc1cccc(O)c1 | 55.2% | 44.8% | 6.89% (active) | 32.4% | 35.9% | 42.3% | 41.3% | 27.9%
10 | O=C(Nc1ccc(Br)c(Cl)c1)c1cc(F)ccc1O | 3.88% (active) | -39% (active) | -11.3% (active) | 7.76% (active) | 2.5% (active) | -21.8% (active) | 14.7% | 2.98% (active)
11 | CC/C(=C(\c1ccc(O)cc1)c1ccc(OCCN(C)CCN(C)C(=O)CCC(=O)c2c(C)[nH]c(/C=C3\N=C(c4ccc[nH]4)C=C3OC)c2C)cc1)c1ccccc1 | 69.3% | 103% | 63.8% | 66.2% | 34.3% | 65.2% | 92.2% | 42.4%
12 | O=C(Nc1ccc(OCc2nnc(-c3ccc(Cl)cc3)o2)c(F)c1)Nc1ccc(Cl)c(Cl)c1 | 55.8% | 93.6% | 73.1% | 47% | 50.3% | 29.7% | 85.4% | 53.7%
13 | Cc1ccc2nc(-c3c(CCCO)noc3N)[nH]c(=O)c2c1 | 107% | 102% | 110% | 103% | 88.7% | 102% | 128% | 102%
14 | Cc1nc2sccn2c1-c1csc(Nc2ccccc2Cl)n1 | 41% | 40.6% | 2.78% (active) | 33.1% | 33.9% | 27.8% | 63.8% | 29.6%
15 | Nc1c(C(=O)Nc2ccccc2)sc2nc3c(cc12)CCC3 | 101% | 81.7% | -1% (active) | 53.1% | 51.8% | 66.6% | 89.4% | 52.8%
16 | CC(CCc1ccccc1)NC(=O)c1n[nH]c(=O)c2ccccc12 (stereo not given) | 95.8% | 98.9% | 108% | 100% | 90.7% | 97% | 156% | 109%
17 | O=C(/C=C/CN1CCCCC1)Nc1cc2c(Nc3ccc(F)c(Cl)c3F)ncnc2cc1OCCOC(F)F | -1.83% (active) | 18.3% | 8.14% (active) | 10.3% | 17.6% | 6.6% (active) | 40.6% | 36.5%

Row | SMILES | growth (T-47D breast) | growth (BT-549 breast) | growth (MDA-MB-435 melanoma) | growth (SW-620 colon) | growth (MCF7 breast) | growth (HCT-116 colon) | growth (HCC-2998 colon) | growth (KM12 colon)
18 | COc1cc(-n2nc(C(=O)Nc3ccc(C(=O)O)cc3)nc2-c2ccccc2)cc(OC)c1OC | 79% | 105% | 113% | 101% | 93.5% | 91.7% | 97.9% | 105%
19 | CCCCC[C@@H]1Cc2cc(O)c(C(=O)O)c3c2[C@H](C[C@@]2(CCCO2)O3)O1 | 108% | 115% | 97.2% | 111% | 102% | 100% | 95.9% | 118%
20 | O=c1[nH]c(-c2cn(-c3ccc(Cl)cc3)nn2)nc2ccccc12 | 54.4% | 79.6% | 77.2% | 94.4% | 99.8% | 52% | 90% | 84.7%
21 | O=C(CNc1ccc(Cl)cc1)Nc1ccc(-c2nc3ccccc3s2)cc1 | 4.58% (active) | 16.7% | 62.8% | 22.6% | 11.5% | 23.3% | -16.2% (active) | 80.7%
22 | CC/C=C\C[C@H](O)C/C=C1/C(=O)C(Cl)=C[C@@H]1C/C=C\CCCC(=O)O | 56.9% | 58.5% | 19.3% | 2.12% (active) | 26.3% | -88.6% (active) | 76.4% | 46.4%
23 | Cc1cc2c(C(C)C)c(O)c(O)c(C=NCCCCC(=O)O)c2c(O)c1-c1c(C)cc2c(C(C)C)c(O)c(O)c(C=NCCCCC(=O)O)c2c1O | 53.9% | 41.6% | 61% | 37.1% | 32.8% | 33% | 40.2% | 25.6%
24 | COc1cc(OC)c(C(=O)/C=C/c2cccc(C(F)(F)F)c2)c(OC)c1 | 16.4% | -2.51% (active) | 16.2% | 0.796% (active) | 17% | 2.79% (active) | 29.1% | 11%
25 | CCCCCCc1nc2c(c(C)nn2-c2ccccc2)c2c1CCCCC2 | 92.2% | 113% | 116% | 101% | 107% |  | 106% | 108%
26 | Nc1nc(-c2cc3ccccc3o2)cc(=O)c(=O)[nH]1 | 104% | 106% | 105% | 102% | 91% | 110% |  | 105%
27 | Cc1cc(N/C=c2\sc3ncnn3c2=O)no1 | 96.1% | 104% | 97.6% | 98.8% | 86.1% | 95.1% | 96.9% | 84.3%
28 | CC1=C(C#N)C(C)(C)C(C#N)=C(C)N1 | 96.6% | 100% | 105% | 102% | 96.7% |  | 108% | 103%
29 | O=C(CNc1c(Cl)cccc1Cl)Nc1ccc(-c2nc3ccccc3s2)cc1 | -19% (active) | 22% | 67.9% | 35.3% | 14.6% |  | 35.6% | 91.3%
30 | COc1ccc2c(c1)NC(=O)CN2c1nc(NC2CC2)nc2ccccc12 | 13.2% | -17% (active) | -36% (active) | 23.6% | 9.56% (active) |  | 6.95% (active) | 3.45% (active)
31 | O=c1oc2c([nH]c3ccc4ccccc4c32)c2ccccc12 | 77.5% | 104% | 105% | 98.3% | 73.7% | 102% |  | 106%
32 | COc1cc(CNC(=O)CSc2nc3ccccc3c(=O)n2Cc2cc(OC)c(OC)c(OC)c2)cc(OC)c1OC | 89.7% | 104% | 103% | 109% | 92.7% | 97.5% |  | 102%
33 | COc1cc2nc(Cl)nc(NCCO)c2cc1OC | 101% | 112% | 106% | 104% | 100% |  | 102% | 
